Hits are enriched below; roughly 2.7% of the tested compounds scored in any of these assays.
INS-1E GSIS act = primary screen for activators of insulin secretion dependent on glucose, INS-1E cells, GLuc reporter luminescence | INS-1E GLuc reporter insulin secretion, 2-3 h | activation, % at 16.6 µM | hit rate 0.61% among 370,000;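 active = lowest replicate activation of at least 40%, so every replicate reaches that level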
HIV Env fusion = inhibitors of HIV Env-mediated cell fusion; HeLa-JRFL Env/CEM21 cell fusion, luciferase; inhibition, % at 12.3 µM; hit rate 1.1% among 360,000; AID 651610;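 active = mean replicate inhibition score of at least 50 and every replicate individually at or above 50; inconclusive = only one of the two criteria met; inactive = mean below 50 and not all replicates reaching 50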
F508del corr = correctors of CFTR F508del function in bronchial epithelial cells; CFBE cells, YFP halide quenching; stimulated with forskolin plus potentiator P3; % fluorescence drop versus neutral controls; activity (quench increase), % at 7.58 µM; hit rate 0.36% among 350,000;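 active = mean added fluorescence quench of at least 8% versus neutral control, with both replicates also reaching 8%; inconclusive = only one of the mean or replicate conditions met; inactive = mean below 8% and not both replicates reaching 8%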;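 also: cells transiently co-express mutant CFTR-F508del with the halide-sensitive YFP; corrector assay measuring rescue of mutant channel to the surface after 24 h compound exposure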
Wnt bcat act = activators of Wnt/beta-catenin signaling; Wnt/beta-catenin reporter cell assay, activator, plate reader; activation, % at 9.35 µM; hit rate 1.2% among 300,000; AID 743398; in the data active = activation above about 30%, passing the limit was not always enough; inconclusive = no clear call, values can overlap the other calls
MITF TRPM1 HTS = increases MITF-driven TRPM1 promoter luciferase signal | SK-MEL-5 TRPM1-promoter luciferase, 24 h; % of positive control, neutral wells = 0 | activation, % at 12.5 µM | hit rate 0.75% among 300,000;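 active = mean activation of at least 80% with every replicate also reaching 80%; inconclusive = mean reaches 80% but some replicate falls short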
A number is an active result; i = inactive; ? = inconclusive; nt = not tested or not shown; ! = a repeat was not active; [ ] = dose if it differs, or a comment.

SMILES | INS-1E GSIS act | HIV Env fusion | F508del corr | Wnt bcat act | MITF TRPM1 HTS
Cc1cc2[nH]c3c(c[n+](C)c4ccccc34)c2cc1C | i | i | 24 | i | i
Cc1ccc2c(c1)-c1nc3ccccc3cc1C2=NC1CCCCC1 | i | i | i | 47.0 | i
Cc1cc(C)cc(NC(=O)Cc2ccc(-n3cccc3)cc2)c1 | 53.9 | i | nt | i | i
O=C(NC1CCCC1)C(C1CC1)n1c(-c2ccccn2)nc2ccccc21 (stereo not given) | 43 | i | i | i | nt
CC(C)(C)c1ccc(/C=C/C(=O)Nc2cccnc2)cc1 | i | i | i | 31 | 108
O=C(Nc1ccc(NC(=O)c2ccco2)nc1)c1ccco1 | i | i | i | i | i
CN1CCN(CCCNC(=O)c2ccc(/C=C3\Sc4ccccc4N(Cc4ccccc4F)C3=O)cc2)CC1 | 120.1 | i | i | i | i
CC=Cc1ccc2n(c1=O)C[C@H]1[C@H](CO)[C@@H](C(=O)N3CCc4ccccc4C3)N(C(=O)COC)[C@@H]21 (mixture of isomers) | i | nt | i | nt | nt
C[C@@H]1CN([C@H](C)CO)C(=O)c2cccc(NC(=O)c3ccncc3)c2O[C@@H]1CN(C)C(=O)Nc1ccc(C(F)(F)F)cc1 | i | i | i | nt | nt
O=C(Nc1ccc(NC(=O)c2cccs2)cc1)c1cccs1 | i | i | i | i | ?
N#C[C@H]1[C@H](c2ccc(C3=CCCCC3)cc2)[C@@H](CO)N1C(=O)c1cccc(F)c1 | i | nt | i | nt | nt
COc1ccc(NC(=O)CSc2nnc3ccc(-c4cccnc4)nn23)c(OC)c1 | 69.9 | i | i | i | i
COCC(=O)Nc1ccc2c(c1)[C@H]1C[C@H](CC(=O)NCc3ccccc3F)O[C@@H](CO)[C@H]1O2 | i | i | i | nt | nt
COc1ccccc1C(=O)Nc1nc2ccc(S(C)(=O)=O)cc2s1 | nt | i | nt | nt | i
COC(=O)c1sc(NC(=O)C2c3ccccc3Oc3ccccc32)c(C(=O)OC)c1C | i | i | nt | i | i
Nc1nc(Cl)cc(N2CCCC2)n1 | i | i | i | i | i
COc1ccc(NC(=O)Nc2ccc3c(c2)CC(=O)N([C@H](C)CO)C[C@H](C)[C@H](CN(C)S(=O)(=O)c2cccs2)O3)cc1 | i | 70[16.7 µM] | i | nt | nt
Cc1cn2c(N)c(/C=C3\C=Nc4ccccc43)c(=O)nc2s1 | i | i | i | 39 | nt
FC(F)(F)CN1CC2C(c3ccc(Br)cc3)C(C1)N2CC(F)(F)F (stereo not given) | i | nt | nt | nt | nt
CC(C)c1ccc(/C=C/C2=NNC(=O)CC2)cc1 | i | i | i | i | i
NC(=O)c1sc2nc3c(c(-c4ccco4)c2c1N)CCCC3 | i | 57 | i | i | i
CCn1cnc2sc(-c3ccccc3)cc2c1=O | i | nt | nt | i | i
CCc1ccc(Nc2ncc3c(n2)CC(c2ccc(OC)cc2)CC3=O)cc1 (stereo not given) | nt | i | nt | nt | nt
COc1ccccc1OCc1cc(C(=O)N2CCN(C)C(c3ccccc3)C2)no1 (stereo not given) | i | nt | i | 41 | i
Cc1noc(C)c1S(=O)(=O)Nc1ccc2c(c1)C(=O)N([C@@H](C)CO)C[C@@H](C)[C@H](CN(C)Cc1ccc(Cl)c(Cl)c1)OCCCC[C@@H](C)O2 | i | i | i | nt | nt
SMILES | INS-1E GSIS act | HIV Env fusion | F508del corr | Wnt bcat act | MITF TRPM1 HTS
O=C(c1ccc(F)cc1)N1C[C@@H]2N[C@H](C1)C2c1ccc(/C=C/c2ccccc2)cc1 (stereo not given in full) | 119! | nt | i | nt | nt
COc1ccc(NC(=O)N[C@@H]2CC[C@H](CCNC(=O)Nc3cc(F)ccc3F)O[C@@H]2CO)cc1 | i | nt | i | nt | nt
C[C@H]1CN([C@@H](C)CO)C(=O)c2cc(-c3ccc(F)cc3)cnc2O[C@@H]1CN(C)C(=O)Nc1ccc(F)cc1 | i | i | i | nt | nt
CC(=O)Cn1cnc2sc(-c3ccccc3)cc2c1=O | nt | i | nt | 36.6 | 88.0
Clc1ccc(SCc2cn3ccccc3n2)cc1 | i | i | i | i | ?
CCCN1[C@@H]2Cn3c(ccc(-c4ccccc4OC)c3=O)[C@H]1[C@@H](C(=O)N1CCOCC1)[C@@H]2CO | i | nt | i | nt | nt
Cc1ccc(S(=O)(=O)N2CCCCC2)cc1NC(=O)c1nn(C)c(=O)c2ccccc12 | i | 66 | i | i | i
C[C@H]1CN([C@@H](C)CO)S(=O)(=O)c2ccc(-c3ccccc3)cc2O[C@H]1CN(C)Cc1ccccc1 | i | 55.2[16.7 µM] | i | nt | nt
C[C@@H]1CCCCO[C@H](CN(C)CC2CCCCC2)[C@H](C)CN([C@H](C)CO)C(=O)c2cc(NS(=O)(=O)c3ccccc3)ccc2O1 | i | i | i | nt | nt
CCOC(=O)c1cc(NC(=O)c2cnccn2)cc(C(=O)OCC)c1 | 85.8 | nt | nt | nt | i
COc1cccc(-c2cc(C(F)(F)F)nc(-n3cncn3)n2)c1 | 65 | i | nt | nt | i
CC(=O)Nc1ccc(-c2ccnc3c2CC(C)(C(=O)NC(C)C)O3)cc1 (stereo not given) | nt | i | i | 41 | nt
O=C(c1ccc2ncsc2c1)N1CCN(c2nc3ccccc3s2)CC1 | i | 76 | i | i | i
CCc1ccc(Nc2ncnc3nc[nH]c23)cc1 | i | i | i | 47 | 96
COc1cccc(CN(Cc2ccccc2F)S(=O)(=O)c2ccc(S(=O)(=O)NCc3ccccc3)cc2)c1 | i | 67.9 | nt | nt | i
Cc1ccccc1NC1=C/C(=N\S(=O)(=O)c2cccs2)c2ccccc2C1=O | nt | 121 | nt | i | nt
COc1cccc(-n2c(SCC(=O)N3CCc4ccccc43)nnc2-c2c[nH]c3ccccc23)c1 | nt | 56 | i | i | i
N#CCc1nc(-c2cc3ccccc3oc2=O)cs1 | nt | i | i | i | i
O=C(Cn1[nH]c(=O)c2ccccc2c1=O)OCC(=O)c1ccc(F)c(F)c1 | nt | nt | i | i | i
COc1ccccc1-c1cnc2c(c1)C(=O)N([C@@H](C)CO)C[C@@H](C)[C@@H](CN(C)CC1CCOCC1)O2 | i | nt | i | nt | nt
CNC[C@H]1Oc2cc(C#CC3(O)CCCC3)ccc2S(=O)(=O)N([C@@H](C)CO)C[C@@H]1C | i | nt | i | nt | nt
[O-][n+]1c(/C=C/c2ccccc2)ccc2ccccc21 | i | i | i | 36.9 | i
CCS(=O)(=O)c1ccc(N=Nc2ccc(O)c3ncccc23)c(OC)c1 | i | 66 | i | i | i
COc1ccc(S(=O)(=O)N(C)C[C@H]2Oc3ccc(NC(=O)CCN4CCOCC4)cc3CC(=O)N([C@@H](C)CO)C[C@@H]2C)cc1 | i | i | i | nt | nt

Screening data (PubChem)
